D2 PAM-1: potentiates the human D2 dopamine receptor allosterically. P14416. DiscoveRx D2 beta-arrestin cells, luminescence, 90 min; 100% = 57 uM dopamine signal. potentiation, % (no concentration beside the values). 0.23% of 360,000 active; in the data active = potentiation above about 50%; inconclusive = mostly about 30% to 49%
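D2 cells co-treated with compound plus 50 nM dopamine (EC20) for 90 min at 37 deg C to detect potentiation. Beta-arrestin recruitment was read as enzyme-fragment luminescence after 1 h at ambient temperature. Full response was set by 57 uM dopamine.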
D2 antagonist: D2 dopamine receptor (human) antagonism; HEK293 TREx D2 cells, calcium flux, dopamine EC80; P14416; 2% of 340,000 active; AID 485344; inhibition, % at 10 µM; in the data active = inhibition above about 30%; inactive = below that, where a call was filed; also: 0% is about no effect
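HEK293 T-REx D2 cells, tet-induced, calcium dye no-wash. Cpd pintool add, 180 s kinetic, then EC80 DA, 180 s kinetic. Ca flux read.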
D2 ag-1: D2 dopamine receptor (human) agonism. P14416. AID 485358. activation, % at 2 µM. HEK293 T-REx D2 cells, calcium flux agonist mode. 0.53% of 340,000 active;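 active = activation over 3 SD above normal in the single-dose calcium agonist read, cut at about 30% in these data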; also: 0% is about no effect
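Calcium-flux readout, 1 cycle/sec over 180 s following compound pin transfer, in inducible HEK293 Trex D2 cells (force-coupled); dopamine controls included. Positive calcium responses during this window marked compounds as potential agonists.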
D2 PAM-2: positive allosteric modulators of human D2 dopamine receptor; P14416; HEK293 T-REx D2, calcium flux, EC20 dopamine potentiation; potentiation, % at 10 µM; 0.34% of 340,000 active;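 active = potentiation over 3 SD above the plate norm, cut at about 30% in these data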; also: 0% is about no effect
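Calcium flux readout, no-wash dye, 1 read/s. Inducible HEK293 Trex D2 line, overnight 30 C. Compound alone 180 s (agonist flags), then EC20 dopamine, another 180 s to score potentiation.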
D2 ag-2: agonists of human D2 dopamine receptor (beta-arrestin) | P14416 | DiscoveRx PathHunter D2 beta-arrestin, luminescence, 90 min; 100% = 57 uM dopamine signal | activation, % (no concentration beside the values) | 0.084% of 360,000 active | AID 624465; in the data active = activation above about 40%; inconclusive = between about 15% and that limit
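DiscoveRx PathHunter D2 beta-arrestin cells (2,100/well) attached overnight, then compound-stimulated 90 min at 37 C in HBSS/10 mM HEPES/0.1% Tween-20 buffer; beta-galactosidase complementation read by luminescence after 1 h at ambient temperature. Dopamine 57 uM final (EC100) as control.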
D3 arrestin ag: confirmation of human D3 dopamine receptor agonists, beta-arrestin; AID 720506; shares compounds with D2 ag-1; 4% of 2,300 active; Potency, µM (highest dose often 76.9 µM), for inactives: top-dose activation, usual class: activators; DiscoveRx D3 beta-arrestin cells, luminescence, 90 min;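 also: potency is read from the fitted curve at half-maximal effect; 100% = dopamine control response; nearly all actives have a fitted effect of over 70% in size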
Target sequence (P35462 whole entry, looked up): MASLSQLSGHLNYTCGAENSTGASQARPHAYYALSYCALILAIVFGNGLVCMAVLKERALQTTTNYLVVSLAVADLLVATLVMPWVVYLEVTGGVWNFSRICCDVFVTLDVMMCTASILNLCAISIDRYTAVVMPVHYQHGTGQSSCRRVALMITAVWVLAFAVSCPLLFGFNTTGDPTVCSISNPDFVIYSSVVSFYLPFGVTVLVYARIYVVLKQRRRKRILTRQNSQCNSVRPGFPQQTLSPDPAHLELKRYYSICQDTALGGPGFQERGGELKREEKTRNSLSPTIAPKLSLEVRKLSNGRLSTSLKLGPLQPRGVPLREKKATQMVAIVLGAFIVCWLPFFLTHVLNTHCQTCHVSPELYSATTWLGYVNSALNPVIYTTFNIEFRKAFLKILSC
D2 ag-3: D2 receptor agonism, beta-arrestin counterscreen; shares compounds with D2 ag-1; DiscoveRx PathHunter D2 beta-arrestin, luminescence, 90 min; response scale: percent relative to full dopamine signal; Potency, µM (series often up to 76.9 µM), for the others: at the highest dose activation, actives largely listed as activators; 5.9% of 2,300 active; AID 720507; also: potency is read from the fitted curve at half-maximal effect; % of control where 0% means no effect; nearly all actives have a fitted effect of over 70% in size
* hit, by the source's call; ? = inconclusive; . = no result given. This is a sample that favours compounds with a hit; in the whole collection about 2.4% have one here. Unless noted, calls follow the shape of the dose curve; as a rule, active = well fitted activation curve with a large enough effect; inconclusive = small, poorly fitted or top-dose-only effect; inactive = flat fitted curve, though single readings scatter.

SMILES	D2 PAM-1	D2 antagonist	D2 ag-1	D2 PAM-2	D2 ag-2	D3 arrestin ag	D2 ag-3
O=C(CN1CCc2ccccc2C1)Nc1cccc(S(=O)(=O)N2CCCC2)c1	-9	49*	53*	-24	0	?	?
CCOC(=O)C1(Cc2cccc(OC)c2)CCN(Cc2cnc(SC)nc2)CC1	3	93*	59*	-19	-2	0%	?
CCOC(=O)c1c(-c2ccc(C)cc2)cn2ccccc12	-16	7	1	-9	-2	.	.
Clc1nnc(NN=C2CCCC2)c2ccccc12	0	2	61*	-20	-4	-4%	-7%
Cn1nc(C(C)(C)C)cc1C(=O)N1CCCC(c2cc(C(=O)NCc3ccccc3)no2)C1 (stereo not drawn)	-18	.	.	.	4	.	.
COc1ccc([N+](=O)[O-])cc1NC(=O)CCN1CCN(c2ccccc2OC)CC1	-34	101*	66*	-27	3	-7%	7%
ONC(=Nc1ccccc1)c1ccc(Cl)cc1	7	23	-1	7	1	.	.
O=C(c1cccs1)N1CCN(Cc2ccccc2)CC1	24	64*	75*	-26	41*	?	?
O=C(NCCCN1CCN(c2ccccc2)CC1)Nc1ccccc1C(F)(F)F	-8	75*	78*	-20	?	?	21%
Cc1c2cnn(-c3ccccc3)c(=O)c2c(C)n1CC(=O)NCc1ccccc1Br	.	.	0	.	.	.	.
O=C(NCCN1CCN(c2cccc(Cl)c2)CC1)C1CCCN(S(=O)(=O)c2cnc[nH]2)C1 (stereo not drawn)	25	81*	81*	-17	1	?	?
COc1ccc(C2CC(c3ccc4ccccc4c3OC(C)=O)=NN2C(C)=O)cc1 (stereo not drawn)	1	-3	0	5	1	.	.
COc1cc(CN2CCC(C(=O)N3CCN(c4ccccc4F)CC3)CC2)ccc1O	1	39*	39*	-21	8	?	22%
COc1ccccc1OCC(=O)NCCS(=O)(=O)N1CCN(c2ccccc2)CC1	15	62*	44*	-14	?	?	?
Cc1cc(N2CCCC2)nc(-c2ccccc2O)n1	-13	8	0	3	-3	.	.
CCCCOc1ccc(-c2nonc2NC(=O)c2ccco2)cc1	.	.	1	-8	.	.	.
COc1ccc(-n2c(Cc3cccn3C)nnc2SCC(=O)N2CCCC2)cc1	-4	10	59*	-21	-1	-2%	-2%
O=C(NCCCN1CCN(c2cccc(Cl)c2)CC1)c1nc(-c2ccncc2)no1	-15	82*	69*	-36	9	4%	21%
CCOC(=O)c1c(C)[nH]c(C)c1S(=O)(=O)N1CCCC(C(=O)NCc2ccc(Cl)cc2)C1 (stereo not drawn)	.	.	0	2	.	.	.
COc1cc(/C=N/NC(=O)c2ccncc2)cc(OC)c1OC	1	3	1	5	2	.	.
Cc1ccc(O)c(NC(=O)CSc2n[nH]c(C)c2[N+](=O)[O-])c1	6	.	.	.	14	.	.
O=C(Nc1ccc(Cl)cc1)c1cnn2c1NC(c1ccccc1)=CC2c1ccccc1 (stereo not drawn)	.	.	0	3	.	.	.
C/C=C(\C)CN1CCN(c2ccccc2)CC1	-10	75*	79*	-21	13	2%	25%
O=C(c1cccc(NS(=O)(=O)c2ccc(Br)cc2)c1)N1CCN(c2ccccc2O)CC1	-23	3	1	-10	-5	9%	11%
O=C(c1cc2ccccc2o1)N1CCN(CCOc2ccccc2)CC1	-27	96*	76*	-38	?	0.2µM*	?
SMILES	D2 PAM-1	D2 antagonist	D2 ag-1	D2 PAM-2	D2 ag-2	D3 arrestin ag	D2 ag-3
COc1ccc2nc3ccccc3nc2c1NC(=O)c1ccc(Cl)cc1Cl	-25	6	29	-3	-7	-6%	15%
COc1ccccc1N1CCN(Cc2cc3c(cc2O)OCO3)CC1	-18	98*	75*	-30	0	-8%	9%
O=C(CN1CCN(c2ccccn2)CC1)Nc1ccc(F)cc1F	-1	25	59*	-17	11	30%	?
O=C(Nc1cccc2ccccc12)N1CC=C(c2ccccc2)CC1	-2	-8	34*	-20	-1	?	19%
COc1cc(CN2C[C@@H](CO)O[C@@H](n3cnc4c(N5CCN(C)CC5)ncnc43)C2)cc(OC)c1OC	-6	.	.	.	-4	.	.
Cc1ccc2[nH]c(O)c(N=O)c2c1	-6	9	1	8	-6	.	.
O=C(CSc1ncc(CO)n1Cc1ccccc1)Nc1ccc(C(F)(F)F)cc1	.	.	1	9	.	.	.
COc1ccc(C(c2nnnn2C2CCCC2)N2CCc3ccccc3C2)cc1OC (stereo not drawn)	-8	26	0	9	-4	.	.
CC(C)OCCCn1c(=O)c2ccccc2n2c(CCC(=O)N3CCN(c4ccccn4)CC3)nnc12	1	25	67*	-16	13	-2%	4%
CCC(C)NC(=O)C(CCSC)NC(=O)c1ccccc1 (stereo not drawn)	1	23	1	2	-5	.	.
O=C(CSc1nnc(-c2cccc(Br)c2)o1)N1CCOCC1	5	13	0	2	-1	-4%	3%
CC(Nc1c[nH]c(=O)[nH]c1=O)c1ccccc1 (stereo not drawn)	-6	69*	1	4	0	0%	0%
O=C(Nc1ccc(F)cc1)C1CC2CCC1C2 (stereo not drawn)	-4	.	.	.	13	-10%	-6%
Cc1c(C)n(C)c2ccc(C(=O)N3CCN(c4ccccn4)CC3)cc12	11	31*	56*	-21	11	?	20%
Cc1ccc(NC(=O)C(C)OC(=O)Cn2cnc3ccccc3c2=O)cc1 (stereo not drawn)	17	7	0	1	-1	.	.
CCOc1ccc(C2C(C(=O)Nc3ccccc3)=C(C)Nc3nc(-c4ccccc4Cl)nn32)cc1OC (stereo not drawn)	.	.	0	4	.	.	.
O=C(COc1ccc(-c2nnco2)cc1)Nc1cc([N+](=O)[O-])ccc1F	-6	.	.	.	-1	.	.
COc1ccc(C(=O)NC(=S)Nc2ccc(N3CCCC3)cc2)cc1	-2	.	.	.	6	.	.
CCc1ccc(OC(C)C(=O)Nc2c(C(=O)c3ccccc3)oc3ccccc23)cc1 (stereo not drawn)	.	.	0	3	.	.	.
CC(=O)NNC(=S)NC(=O)C(c1ccccc1)c1ccccc1	-8	9	2	-1	1	.	.
